SMILES strings stand for the structures. Records with an inconclusive call do not appear. A number with no mark means an inactive call. Activity calls are given as the source filed them. Calls follow the shape of the dose curve; as a rule, active = well fitted curve in either direction with a large enough effect (not every such curve was filed as active); inconclusive = small, poorly fitted or top-dose-only effect, or another doubt; inactive = flat fitted curve, though single readings scatter.
% is scaled to controls: 0 for no effect and ±100 for the full control effect.

A short description of the test: NFAT Signaling Pathway (AID 444).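 Also: carbachol stimulus at about its EC50 of 1 µM final.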 The settings on record: Jurkat NFAT-bla M1, carbachol, beta-lactamase ratio, 5 h; at 17.2 µM (top of the series) unless noted. In outline: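 Jurkat cells with NFAT-driven β-lactamase reporter and co-expressed M1 receptor, stimulated with carbachol (final 1 uM, ~EC50), compound titration, 5 h at 37 °C. CCF4 loaded 1 h at RT; 460/530 nm ratio gave %activity and AC50.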
Regarding `Cc1ccc(-n2ncc3c(NCc4ccc5c(c4)OCO5)ncnc32)c(C)c1`, the activity change, negative = inhibition is 8.44%.
As for `CN1CCc2c(C#N)c(N3CCCCC3)nc(NCc3ccccc3)c2C1`, the figure is -7.69%.
As for `O=S(=O)(N[C@@H]1C[C@H]2CC[C@@H]1C2)c1cccs1`, the activity change, negative = inhibition was -11.3%.
For `CN(C)C/C(Cl)=C(\Cl)c1ccccc1`, the activity change, negative = inhibition was -119% (active).
Turning to `CC1(C(=O)O)CCC(C(=O)NC2CCCCCC2)C1(C)C` (stereo unspecified), the activity change, negative = inhibition was -7.92%.
The figure for `COC(=O)c1ccccc1NC(=O)CSc1nnc(-c2ccncc2)o1` is 4.54%; for `CCC[C@@H]1C[C@@H](C(=O)N[C@H]([C@@H](C)O)[C@H]2O[C@H](SC)[C@H](O)[C@@H](O)C2O)N(C)C1` (stereo partly specified) it is 8.75%.
As for `CCCOc1ccc(N2C(=O)C3ON(c4ccccc4)C(c4ccc(O)c(OC)c4)C3C2=O)cc1` (stereo unspecified), the figure is 10.7%; as for `CC1(C)CC(=O)C(C=NCC(O)c2ccccc2)=C(O)C1` (stereo unspecified), -0.832%.
The figure for `CCOc1ccc(C2C(C#N)=C(N)Oc3cc(C)n(CCN4CCOCC4)c(=O)c32)cc1OCC` (stereo unspecified) is 7.01%; for `C=CCOC(=O)C1=C(C)NC(SCC(=O)N(CC)CC)=C(C#N)C1c1ccccc1` (stereo unspecified) it is 2.35%.
For `Cc1cccc(Nc2ncnc3ccccc23)c1`, the activity change, negative = inhibition is -1.27%.
Consider `N#Cc1c(N2CCCCC2)nc(N2CCCCC2)c2c1CCN(Cc1ccccc1)C2`, for which the activity change, negative = inhibition is -13%.
On to `Cc1cc(=O)[nH]c(SCC(=O)c2ccccc2)c1C#N`, for which the activity change, negative = inhibition was 14.5%.
As for `CC12CCC(C(=O)NCCCN3CCOCC3)(OC1=O)C2(C)C` (stereo unspecified), the figure is 10.5%; as for `CCOC(=O)N1CCN(c2ncnc3c2cnn3-c2ccc(OC)cc2)CC1`, 10.2%.

Source of the values: PubChem BioAssay (NCATS).
